Screening data from PubChem BioAssay.
Shown are actives, neighbours in structure and some others; about 1.8% of the full set was active somewhere.
UHRF1 MBD2 ctr: blocks human UHRF1 binding to methylated DNA | UHRF1 binding to methylated oligo, TR-FRET | inhibition, % at 4.4 µM | actives 0.75% (n = 370,000); in the data active = inhibition above about 21%;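 note: UHRF1 SRA domain binding a hemimethylated CpG hairpin DNA probe; 0% = median of test compound wells and 100% = reference inhibitor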
UBC13 polyUb: inhibitors of human UBC13 polyubiquitin chain formation; inhibition, % at 20 µM; AID 485273; TR-FRET; actives 0.47% (n = 330,000); in the data active = inhibition above about 45%, passing the limit was not always enough
Neddylation inh: blocks human cullin neddylation; TR-FRET cullin neddylation, biochemical; calls only at 25 µM; actives 0.58% (n = 360,000); AID 651699; in the data active = inhibition above about 36%
MBD2 DNA inh: inhibitors of human MBD2 binding to methylated oligonucleotide. Q9UBB5. AID 686964. TR-FRET. actives 0.31% (n = 370,000). inhibition, % at 4.4 µM; in the data active = inhibition above about 13%
* marks the source's active call; other numbers are inactive results.

Results for Cc1oc2ccc(O)cc2c1C(=O)c1ccc(Cl)cc1 ?
UHRF1 MBD2 ctr: -1.8; UBC13 polyUb: 1.0; Neddylation inh: inactive; MBD2 DNA inh: 1.1

How did CCOc1cc(NC(=O)C2CC2)c(OCC)cc1NC(=O)c1ccccc1OCC do in these assays?
UHRF1 MBD2 ctr: -2.5; UBC13 polyUb: 5.2; Neddylation inh: active; MBD2 DNA inh: -5.4

What do the screens show for `COc1ccc(/C=N/NC(=O)c2csc(-n3nc(C)cc3C(F)(F)F)n2)cc1`?
UHRF1 MBD2 ctr: -2.1; UBC13 polyUb: 3.7; Neddylation inh: inactive; MBD2 DNA inh: -3.7

How did O=C(NCC1CCN(C(=O)C(=O)c2cccs2)CC1)c1ccncc1 do in these assays?
UHRF1 MBD2 ctr: -0.1; MBD2 DNA inh: -3.2

Results for N#Cc1cccc(NC(=O)COC(=O)c2ccccc2Sc2ccccc2C#N)c1 ?
UHRF1 MBD2 ctr: 34.1*; UBC13 polyUb: 11.7; Neddylation inh: inactive; MBD2 DNA inh: -4.0

Results for CN(Cc1ccccc1)C(=O)c1csc([C@@H]2O[C@H](CO)[C@@H](O)[C@H]2O)n1 ?
UHRF1 MBD2 ctr: 4.0; Neddylation inh: inactive; MBD2 DNA inh: 0.4

How did Cc1[nH]c2ccccc2c1CC(=O)Nc1ccc(Nc2cccnc2)c(-c2ccc(F)c(F)c2)c1 do in these assays?
UHRF1 MBD2 ctr: -1.4; MBD2 DNA inh: 1.0

How did COc1ccccc1CC(=O)OC(C)C(=O)Nc1ccc(S(=O)(=O)N2CCCCC2)cc1 (centres undefined) do in these assays?
UHRF1 MBD2 ctr: 12.6; UBC13 polyUb: -7.2; Neddylation inh: inactive; MBD2 DNA inh: 2.5

How did O=C(CCCCCn1c(=O)[nH]c2ccccc2c1=O)NC1CCCC1 do in these assays?
UHRF1 MBD2 ctr: -1.7; MBD2 DNA inh: -0.5

What do the screens show for `O=C(CSCc1ccccc1Cl)NNC(=S)Nc1ccccc1`?
UHRF1 MBD2 ctr: 0.7; UBC13 polyUb: -19.0; Neddylation inh: inactive; MBD2 DNA inh: 1.1

What do the screens show for `CCCOC(=O)c1c(NC(=O)C2CCCO2)sc(C(=O)OC)c1C` (centres undefined)?
UHRF1 MBD2 ctr: 24.6*; UBC13 polyUb: -0.1; Neddylation inh: inactive; MBD2 DNA inh: 1.6

How did COc1ccc(-c2ccc(C(=O)NCC(C)C)c3occc23)c(C)c1 do in these assays?
UHRF1 MBD2 ctr: 49.0*; MBD2 DNA inh: 6.7

What do the screens show for `CCn1nc(NC(=O)c2cccs2)c2cc3ccccc3nc21`?
UHRF1 MBD2 ctr: -0.2; UBC13 polyUb: 5.8; MBD2 DNA inh: -4.3

How did O=C(Nc1ccccc1)c1ccccc1NC(=O)c1ccccc1C(=O)O do in these assays?
UHRF1 MBD2 ctr: 27.7*; UBC13 polyUb: 1.1; Neddylation inh: inactive; MBD2 DNA inh: -1.6

Results for CC[C@@]12C(=O)N(c3ccccc3)C(=O)N1[C@H](c1cccc(C)c1)[C@@H]1C(=O)N(Cc3ccccc3)C(=O)[C@@H]12 ?
UHRF1 MBD2 ctr: 24.0*; UBC13 polyUb: 9.0; Neddylation inh: inactive; MBD2 DNA inh: 7.3

What do the screens show for `COc1ccc(NC(=O)Cn2cc(C(C)=O)c3ccccc32)cc1`?
UHRF1 MBD2 ctr: 94.0*; UBC13 polyUb: 2.9; Neddylation inh: inactive; MBD2 DNA inh: -4.2

Results for O=C(NCCc1ccccc1)OCc1cn(Cc2ccc(F)cc2F)nn1 ?
UHRF1 MBD2 ctr: 1.9; MBD2 DNA inh: -0.5

What do the screens show for `O=c1[nH]c2ccccc2nc1/C=C/c1ccccc1`?
UHRF1 MBD2 ctr: -2.1; UBC13 polyUb: 5.6; Neddylation inh: active; MBD2 DNA inh: 3.9

Results for COc1ccc([C@H]2Cc3cccc(O)c3C(=O)O2)cc1O ?
UHRF1 MBD2 ctr: -0.7; UBC13 polyUb: 11.9; Neddylation inh: inactive; MBD2 DNA inh: 3.5

How did NCCCC[C@@H]1NC(=O)c2cc([N+](=O)[O-])cc(I)c2SC[C@@H](C(N)=O)NC(=O)[C@H](CCC(N)=O)NC1=O do in these assays?
UHRF1 MBD2 ctr: 17.0; UBC13 polyUb: -9.1; Neddylation inh: inactive; MBD2 DNA inh: 10.2

How did Cc1cc(Cl)ccc1OC(C)C(=O)Nc1ccccc1N1CCOCC1 (centres undefined) do in these assays?
UHRF1 MBD2 ctr: 20.9*; UBC13 polyUb: 9.5; Neddylation inh: inactive; MBD2 DNA inh: 11.8

What do the screens show for `O=C(CCc1ccc(O)c(O)c1)N/N=C/c1cc2c(cc1[N+](=O)[O-])OCO2`?
UHRF1 MBD2 ctr: 28.0*; UBC13 polyUb: 0.1; Neddylation inh: inactive; MBD2 DNA inh: 5.0

Results for COc1ccc(NC(C)=O)cc1NC(=O)CSc1nnc(-c2ccccc2)n1N ?
UHRF1 MBD2 ctr: 25.7*; UBC13 polyUb: -14.7; Neddylation inh: inactive; MBD2 DNA inh: 12.7

How did CN(Cc1nccs1)C(=O)c1cc(COc2cccc3cnccc23)on1 do in these assays?
UHRF1 MBD2 ctr: -0.5; UBC13 polyUb: 3.4; Neddylation inh: active; MBD2 DNA inh: -0.6
